An excerpt weighted towards active compounds, which were near 3.8% of everything screened.
PrPC TRFRET: inhibitors of human cell surface prion protein PrPC, primary screen, cell-based, TR-FRET | Major prion protein (Homo sapiens), P04156 | TR-FRET read-out | inhibition, % at 13.8 µM | actives 0.43% (n = 370,000) | AID 720596, 2013; in the data active means inhibition above about 24%; further: 0% = median of the test wells and 100% = reference compound wells
Mtb hypoxia inh: PubChem AID 1159583; fluorescence inhibition, % (test concentration not listed); actives 0.1% (n = 300,000); M. tuberculosis hypoxia-regulated fluorescent reporter, fluorescence; in the data active means fluorescence inhibition mostly above about 23%, no sharp cut-off; inactive means mostly below about 17%
GDH-TPI counter-1: GDH-TPI coupling enzyme inhibitors, primary screen, artefact control for M. tuberculosis FBA inhibitor project, biochemical, absorbance, full deck; GDH-TPI coupled enzyme counterscreen, NADH absorbance; inhibition, % at 4.8 µM; actives 1.2% (n = 360,000); in the data active means inhibition above about 30%;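 further: 0% = DMSO wells and 100% = wells lacking the enzyme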
FBA Mtb inh: Mtb FBA enzyme inhibitors, primary screen, biochemical, fluorescence, strain H37Rv; purified M. tuberculosis FBA, fluorescence read-out; inhibition, % at 1 µM; actives 2.3% (n = 360,000);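 further: 0% = vehicle and 100% = reference inhibitor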
Target sequence (P9WQA3 whole entry, looked up): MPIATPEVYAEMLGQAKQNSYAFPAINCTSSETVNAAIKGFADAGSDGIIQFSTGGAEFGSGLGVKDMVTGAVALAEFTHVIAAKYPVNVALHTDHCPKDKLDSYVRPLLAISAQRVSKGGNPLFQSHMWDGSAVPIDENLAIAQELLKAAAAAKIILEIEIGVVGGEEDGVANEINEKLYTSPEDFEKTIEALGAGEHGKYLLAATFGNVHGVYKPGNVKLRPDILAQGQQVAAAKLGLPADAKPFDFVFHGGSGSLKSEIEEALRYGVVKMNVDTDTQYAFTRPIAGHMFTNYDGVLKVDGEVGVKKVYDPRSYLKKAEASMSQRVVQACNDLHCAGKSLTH
Yp Topo-I inh: Yersinia pestis topoisomerase I inhibitors, primary screen, biochemical, cleavage product accumulation, plate reader, single point; DNA topoisomerase I (Yersinia pestis CO92); Y. pestis Topo-I cleavage product accumulation; activity, % at 10 µM; actives 0.064% (n = 360,000); AID 504884, 2011; in the data active means activity above about 50%, passing the limit was not always enough
PrP 5UTR inh: inhibition of PrP 5' UTR reporter expression | cell-based PrP 5' UTR mRNA reporter, plate reader | inhibition, % (test concentration not listed) | actives 0.35% (n = 340,000) | AID 488862, 2010; in the data active means inhibition above about 52%; further: 0 = median of the neutral control wells
Mtb FBA inh conf: M. tuberculosis aldolase blockers, biochemical, fluorescence, strain H37Rv, confirmation; purified M. tuberculosis FBA, fluorescence read-out; shares compounds with FBA Mtb inh; inhibition, % at 1 µM; actives 78% (n = 5,600); AID 651616, 2012;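 further: 0% = vehicle wells and 100% = reference inhibitor wells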
GDH-TPI counter-2: GDH-TPI coupling enzyme inhibitors, artefact control for M. tuberculosis FBA inhibitor project, biochemical, fluorescence, high throughput; shares compounds with FBA Mtb inh; GDH-TPI coupled enzyme counterscreen; inhibition, % at 1 µM; actives 81% (n = 5,600); AID 652141, 2013; in the data active means inhibition above about 10%
GDH-TPI DR: GDH-TPI coupling enzyme inhibitors, dose response, artefact control for M. tuberculosis FBA inhibitor project, biochemical, fluorescence, IC50. shares compounds with FBA Mtb inh. IC50, µM. GDH-TPI coupled enzyme assay, artifact counterscreen. actives 79% (n = 170). AID 652145, 2013; call rule not given here
Active calls of the source: *. Unless noted, no stated cut-off is given here; in the data, active means inhibition above about 27%; inactive means the rest.

Results for CC1=C(C#N)C(c2cccnc2)C2=C(CCCC2=O)N1 (stereo unspecified) ?
PrPC TRFRET: -1.1; GDH-TPI counter-1: 4.0; FBA Mtb inh: 33.9*; Yp Topo-I inh: 2.0; PrP 5UTR inh: -4.0; Mtb FBA inh conf: 127.5*; GDH-TPI counter-2: 99.5*

How did COC(=O)C1=C(c2ccc(OC(F)(F)F)cc2)CC2CCC1N2C(=O)NCCO (stereo unspecified) do in these assays?
Mtb hypoxia inh: 2.4

How did O=C1C2C(c3ccc(F)cc3)N3C(=O)N(c4cccc(Br)c4)C(=O)[C@@]3(Cc3ccc(Cl)cc3)C2C(=O)N1C1CCCCC1 (stereo partly specified) do in these assays?
Mtb hypoxia inh: 14.8

How did C=CCOC(=O)C1=CC(C(C)(C)C)C(CCCO)C(OCC)O1 (stereo unspecified) do in these assays?
Mtb hypoxia inh: 19.6

How did Cc1ccc(C=NNC(=O)CSc2nc3ccccc3[nH]2)o1 do in these assays?
Mtb hypoxia inh: -1.8

How did Cc1ccsc1C=Nn1c(-c2ccccn2)n[nH]c1=S do in these assays?
Mtb hypoxia inh: 0.5

How did O=C1Nc2ccccc2O/C1=C\c1ccccc1 do in these assays?
PrPC TRFRET: 1.1; Mtb hypoxia inh: 0.8; GDH-TPI counter-1: 16.4; FBA Mtb inh: 29.6*; Yp Topo-I inh: 6.4; PrP 5UTR inh: -29.5; Mtb FBA inh conf: 160.0*; GDH-TPI counter-2: 102.4*

What do the screens show for `COc1ccc(-c2ccc(CCC(=O)O)n2NC(N)=O)cc1`?
PrPC TRFRET: -2.9; Mtb hypoxia inh: 14.6; GDH-TPI counter-1: -0.7; FBA Mtb inh: 14.4; Yp Topo-I inh: -0.7; PrP 5UTR inh: -33.6

What do the screens show for `COCCNC(=O)c1cc2c(-c3ccccc3F)nn(C)c2s1`?
PrPC TRFRET: 1.8; Mtb hypoxia inh: 2.1; GDH-TPI counter-1: 15.9; FBA Mtb inh: 35.1*; Yp Topo-I inh: 2.9; PrP 5UTR inh: -15.1; Mtb FBA inh conf: 116.9*; GDH-TPI counter-2: 88.0*

What do the screens show for `COc1ccccc1/C=C/C=N/NC(=O)Cc1cccn1C`?
PrPC TRFRET: -8.1; GDH-TPI counter-1: 50.9*; FBA Mtb inh: 77.8*; Yp Topo-I inh: -4.4; PrP 5UTR inh: -29.1; Mtb FBA inh conf: active; GDH-TPI counter-2: active

Results for Cc1cc(/C=C2/C(=O)NC(=O)N(C)C2=O)c(C)n1-c1ccccc1 ?
PrPC TRFRET: -3.4; Mtb hypoxia inh: 13.0; GDH-TPI counter-1: 3.8; FBA Mtb inh: -1.9; Yp Topo-I inh: 8.8; PrP 5UTR inh: -37.6

How did COc1ccc(NCC(=O)NN=C2CCCC(C)C2)cc1 (stereo unspecified) do in these assays?
Mtb hypoxia inh: 12.5

What do the screens show for `CCNC(=O)/C(C#N)=C/c1c(N2CCOCC2)nc2ccccn2c1=O`?
PrPC TRFRET: -6.8; Mtb hypoxia inh: 17.2; GDH-TPI counter-1: 4.5; FBA Mtb inh: 42.2*; Yp Topo-I inh: -1.7; PrP 5UTR inh: -30.7; Mtb FBA inh conf: 175.8*; GDH-TPI counter-2: 135.7*

How did CCN(CC)c1ccc(C=NNC(=O)c2cccc(N3CCCC3=O)c2)cc1 do in these assays?
Mtb hypoxia inh: 6.2

How did CCc1ccccc1NC(=S)N(CCCN(C)C)Cc1cc2cc3c(cc2[nH]c1=O)OCO3 do in these assays?
PrPC TRFRET: -5.0; Mtb hypoxia inh: -4.7; GDH-TPI counter-1: 15.5; FBA Mtb inh: 23.3; Yp Topo-I inh: -5.1; PrP 5UTR inh: -23.7

What do the screens show for `COc1cccc(CNC(=O)C2CCCN(S(=O)(=O)c3ccc4c(c3)C(C)(C)C(=O)N4C)C2)c1` (stereo unspecified)?
PrPC TRFRET: 12.1; Mtb hypoxia inh: 6.0; GDH-TPI counter-1: 18.8; FBA Mtb inh: -2.6; Yp Topo-I inh: 15.8; PrP 5UTR inh: -18.9

How did COc1ccc(CCNc2oc(COc3ccccc3F)nc2C#N)cc1 do in these assays?
PrPC TRFRET: 5.7; Mtb hypoxia inh: 1.9; GDH-TPI counter-1: 3.7; FBA Mtb inh: 0.0; Yp Topo-I inh: 30.8; PrP 5UTR inh: -18.4

Results for COc1cc(C(=O)Nc2ccc3c(c2)nc(C)n3C)cc(OC)c1OC ?
PrPC TRFRET: 8.2; Mtb hypoxia inh: 1.9; GDH-TPI counter-1: 10.9; FBA Mtb inh: 1.0; Yp Topo-I inh: -0.4; PrP 5UTR inh: -33.1

How did CCCCn1c(NC(=O)c2ccc(Br)o2)c(C(=O)OCC)c2nc3ccccc3nc21 do in these assays?
PrPC TRFRET: -1.2; GDH-TPI counter-1: 11.2; FBA Mtb inh: 57.9*; Yp Topo-I inh: 9.1; PrP 5UTR inh: -16.5; Mtb FBA inh conf: active; GDH-TPI counter-2: 179.2*

Results for CCOC(=O)Nc1ccc2c(c1)nc1n2CCN(CCOC)C1 ?
PrPC TRFRET: 7.3; Mtb hypoxia inh: -8.9; GDH-TPI counter-1: 5.0; FBA Mtb inh: 36.1*; Yp Topo-I inh: 5.7; PrP 5UTR inh: -9.6; Mtb FBA inh conf: 75.0*; GDH-TPI counter-2: 73.4*

What do the screens show for `CCOC(=O)c1c(NC(=O)c2ccco2)n(C2CCCCC2)c2nc3ccccc3nc12`?
PrPC TRFRET: 8.9; Mtb hypoxia inh: -4.4; GDH-TPI counter-1: 15.2; FBA Mtb inh: 62.7*; Yp Topo-I inh: 3.7; PrP 5UTR inh: -4.1; Mtb FBA inh conf: 14.4; GDH-TPI counter-2: 9.2; GDH-TPI DR: 2.91*

What do the screens show for `COC(=O)C1=C(C)N=c2sc(=Cc3cccs3)c(=O)n2C1c1cccs1` (stereo unspecified)?
Mtb hypoxia inh: 8.3

What do the screens show for `Cc1cccc(NC(=O)CN2C(=O)N/C(=C\c3ccc(-c4cccc(C(=O)O)c4)o3)C2=O)c1`?
PrPC TRFRET: -3.8; GDH-TPI counter-1: 18.1; FBA Mtb inh: 33.7*; Yp Topo-I inh: 0.4; PrP 5UTR inh: -26.1; Mtb FBA inh conf: 189.0*; GDH-TPI counter-2: 143.2*

How did CCn1nnc(NC(=O)c2cccc(-c3cc4ccccc4oc3=O)c2)n1 do in these assays?
PrPC TRFRET: -29.4; Mtb hypoxia inh: 6.2; GDH-TPI counter-1: 19.4; FBA Mtb inh: 48.5*; Yp Topo-I inh: 3.2; PrP 5UTR inh: -23.0; Mtb FBA inh conf: 153.4*; GDH-TPI counter-2: 118.5*

What do the screens show for `CN1CCc2c(C#N)c(Cl)nc(Cl)c2C1`?
PrPC TRFRET: -7.2; Mtb hypoxia inh: 15.5; GDH-TPI counter-1: 13.0; FBA Mtb inh: 68.5*; Yp Topo-I inh: 2.7; PrP 5UTR inh: -8.4; Mtb FBA inh conf: 4.0; GDH-TPI counter-2: -2.3

Results for Cc1cc(OCc2nn[nH]n2)c2c3c(c(=O)oc2c1)CCCC3 ?
PrPC TRFRET: 0.6; Mtb hypoxia inh: 12.2; GDH-TPI counter-1: 10.1; FBA Mtb inh: 83.7*; Yp Topo-I inh: -3.8; PrP 5UTR inh: -13.6; Mtb FBA inh conf: 58.7*; GDH-TPI counter-2: 47.2*

What do the screens show for `CC(C)n1c(C=Cc2ccccc2)nc2ccccc21`?
Mtb hypoxia inh: 10.7

Screens as filed in PubChem BioAssay.
